Screening data: PubChem BioAssay, National Center for Advancing Translational Sciences (NCATS)
The list is not random: actives were taken first. Their share in the collection is about 19%.
Cycloheximide cs: counter-screen hit for Shiga toxin inhibitors, cycloheximide. cell reporter, cycloheximide protein synthesis inhibition counterscreen. max response, %. hit rate 12% among 300,000. AID 2314; in the data active = max response mostly above about 13%, no sharp cut-off; inactive = mostly below about 14%; also: read at 38.3 µM for the half of the compounds with a filed dose; 0% is about no effect
Pf growth 96h: P. falciparum growth inhibition at 96 hours; P. falciparum luciferase reporter growth, 96 h; Potency, µM (top dose mostly 28.7 µM), for the others: top-dose activity change, negative = inhibition, hits mostly inhibitors; hit rate 6.9% among 320,000; AID 504834; also: potency is read from the fitted curve at half-maximal effect; % is scaled to controls: 0 for no effect and ±100 for the full control effect
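96 h incubation, 37 C, 5% CO2, of luciferase-reporter P. falciparum-infected RBCs (2% hematocrit, 0.05% parasitemia final) with test compounds; endpoint luminescence.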
Lassa entry inh: Lassa virus entry inhibition | Lassa virus pseudotype entry inhibition, cell reporter | Potency, µM (doses to about 37.9 µM), without a hit: at the top dose activity change, negative = inhibition, usual class: inhibitors | hit rate 1.2% among 300,000 | AID 540256; calls by dose curve; tested in HEK293 cells; also: potency is read from the fitted curve at half-maximal effect; % is scaled to controls: 0 for no effect and ±100 for the full control effect; nearly all actives have a fitted effect of over 50% in size
Pf growth 48h: inhibits P. falciparum growth in the first generation, 48 h. P. falciparum luciferase growth in erythrocytes, 48 h. Potency, µM (titrated, usually from 28.7 µM), without a hit: at the top dose activity change, negative = inhibition, hits mostly inhibitors. hit rate 5.9% among 310,000. AID 504832; also: potency is read from the fitted curve at half-maximal effect; % is scaled to controls: 0 for no effect and ±100 for the full control effect
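In quantitative HTS format, infected erythrocytes bearing luciferase-reporter parasites were treated for a single generation at 37 C. Luminescence after adding detection reagent served as the growth measure.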
Shiga inhibitor: inhibitors of Shiga toxin in Vero cells; Vero cells, Shiga toxin protein synthesis inhibition reporter; inhibition, % at 38.7 µM; hit rate 9.2% among 290,000; in the data active = inhibition mostly above about 28%, no sharp cut-off; inactive = mostly below about 43%; also: 0% is about no effect
MARV entry inh: blocks Marburg virus binding to or entry into cells | Marburg virus pseudotyped entry inhibition, cell reporter | hit rate 1.8% among 300,000 | Potency, µM (top dose mostly 37.8 µM), without a hit: at the highest dose activity change, negative = inhibition, most hits filed as inhibitors; calls by dose curve; tested in HEK293 cells; also: potency is read from the fitted curve at half-maximal effect; % is scaled to controls: 0 for no effect and ±100 for the full control effect
Active calls of the source: *; ? = inconclusive; / = no result shown; [ ] = remark or other dose. Unless noted, calls follow the shape of the dose curve; as a rule, active = well fitted inhibition curve with a large enough effect; inconclusive = small, poorly fitted or top-dose-only effect, or another doubt; inactive = no such curve, though single readings can be large or run the other way.

SMILES	Cycloheximide cs	Pf growth 96h	Lassa entry inh	Pf growth 48h	Shiga inhibitor	MARV entry inh
Cc1cc(NC(=O)CCC(=O)N(c2ccccc2)C(C(=O)NCC2CCCO2)c2cccnc2)no1 (stereo unspecified)	-3	10µM*	-3%	-1%	-7	1%
Cc1cc(C)n(-c2ccc(C(=O)Nc3cccc(S(=O)(=O)N(C)C)c3)cc2)n1	-4	?	?	-30%	-14	?
Cc1cccc(Nc2nccc(N(C)C)c2C#N)c1	-1	0%	2%[46.1 µM]	6%	12	1%[46.1 µM]
CCCCN1CCc2c([nH]c3ccccc23)C1=O	35*	-6%	5%	84%	95*	?
Cc1ccc(C(C)NC(=O)c2cccs2)cc1C (stereo unspecified)	/	/	9%[46.1 µM]	/	/	-3%[46.1 µM]
CN(CC(=O)Nc1ccccc1Br)C(=O)CN1CCN(c2ccccc2Cl)CC1	/	?	3%	?	/	?
Cc1ccc(OCCSc2cc(C)nc(N)n2)cc1	16	21%	?	?	30	13%
Cc1ccc(C(=O)Nc2ccc(N3CCOCC3)nc2N2CCOCC2)cc1	1	-17%	-7%	39%	24	-4%[14.2 µM]
CCC1(C(=O)O)NC(c2cccc(OC)c2O)C2C(=O)N(c3ccccc3)C(=O)C21 (stereo unspecified)	-1	-3%	2%	5%	-8	7%
COc1ccc(OC)c(CNC(=O)CCCc2cn(C)c3ccccc23)c1	-2	?	?	23%	-9	0%
CC(=O)Nc1cc(C(=O)CSc2nnc(C3CC3)n2C2CC2)ccc1O	/	?	/	7%	/	/
CN(C(=O)Nc1ccccc1)C1CCS(=O)(=O)C1 (stereo unspecified)	-2	2.3µM*	3%	-6%	8	7%[46.1 µM]
Cn1ncc2c(Nc3ccc(O)cc3)nc(Cl)nc21	1	82%	-29%	48%	-17	?
Cc1ccc(C(c2cc(Br)ccc2O)N2CCSCC2)cc1 (stereo unspecified)	/	15µM*	/	9.3µM*	/	/
Nc1cc(Cl)ccc1N1CCCC1	-6	?	11%	2.1µM*	-5	19%[46.1 µM]
O=C1c2ccccc2C(=O)N1CCOc1cccc(Br)c1	28*	42%	?	33%	52*	21%
O=C(N/N=C/c1c[nH]c2ccccc12)c1ccc(O)c(O)c1	24*	-2%	15%	-65%	64*	18%
O=C(NC1CCCCC1)c1ccc(OC2CCN(Cc3ccccn3)CC2)cc1	-2	-5%	25%	?	-14	3%
O=S(=O)(c1ccc(OCC(O)CN2CCCCC2)cc1)N1CCOCC1 (stereo unspecified)	-3	-4%[5.75 µM]	1%	10%	53	?
O=[N+]([O-])c1ccc(S(=O)(=O)CC(CN2CCCCC2)N2CCCCC2)cc1 (stereo unspecified)	14	14%[5.75 µM]	5.2µM*	19%[5.75 µM]	24	4.6µM*
O=C(CNC(=O)c1cccs1)NCC(=O)OCC(=O)c1ccccc1	-4	25%	17%	0%	-18	20%[46.1 µM]
CCOC(=O)c1c(C)[nH]c(C)c1C(=O)C(Cc1ccccc1)N(C)C (stereo unspecified)	-3	-2%	/	/	-8	/
N#Cc1c(NC(=O)c2ccccc2)sc2c1CCC2	46*	258%	?	/	196*	?
Cc1ccc(S(=O)(=O)NC23CC4CC(CC(C4)C2)C3)cc1	/	?	/	15µM*	/	/
Cc1c(C)n(Cc2ccccc2)c2ccc(C(=O)NCc3ccccc3F)cc12	/	/	-29%[46.1 µM]	/	/	/
SMILES	Cycloheximide cs	Pf growth 96h	Lassa entry inh	Pf growth 48h	Shiga inhibitor	MARV entry inh
COc1ccc(CCNC(=O)CCc2cn(C)c3ccccc23)c(OC)c1OC	1	?	-23%[46.1 µM]	12µM*	-2	?
CCC1CCCCN1C(=O)c1c[nH]c2ccc(S(=O)(=O)N(C)c3ccc(Cl)cc3)cc2c1=O (stereo unspecified)	-2	-12%	?	/	-5	-18%
Cc1nn(-c2cccc([N+](=O)[O-])c2)c(N)c1-c1ccccc1	39*	83%	-2%[46.1 µM]	188%	73*	?
CC(C)N=C(NC#N)SCc1ccccc1	3	4%	-1%	12%	3	1%
COCC1CCCCN1C(=O)c1cccc(OC2CCN(C(=O)C3CC3)CC2)c1 (stereo unspecified)	50*	26%	21%	?	81*	1%
O=C(CNc1ccc(F)cc1)N/N=C1\CCc2ccccc21	13	-24%	8%	?	51	-18%[14.2 µM]
Cc1ccc2[nH]c3c(c2c1)CC/C(=C/c1ccccc1)C3=O	23*	/	11%	48%	32	-15%
O=C(COc1ccccc1Cl)NNC(=O)c1ccc(-n2cncn2)c([N+](=O)[O-])c1	/	-11%	/	-10%	/	/
Cc1ccc(C2Nc3ccccc3NC3=C2C(=O)CC(C)(C)C3)c(O)c1 (stereo unspecified)	14*	14%	7%[46.1 µM]	5%	30	4%[46.1 µM]
O=C(CC(c1ccccc1O)N1CCCCC1)N1CCCCC1 (stereo unspecified)	41*	0%	14%	62%	35*	?
O=S(=O)(NCc1ccc(Cl)cc1)c1cccc2cccnc12	9	16%	/	7%	19	/
O=C(Cc1ccccc1)Nc1ccccc1N1CCN(c2ccccc2)CC1	1	/	?	9.3µM*	-7	?
N#Cc1c(NC(=S)NC(=O)C2CCCC2)sc2c1CCCCC2	23*	-27%	1%	-7%	27*	?
CC(Cc1cccs1)NC(=O)Nc1ccc(Cl)c(Cl)c1 (stereo unspecified)	45*	?	?	/	59*	5%
O=C(CSc1nc(-c2ccc(F)cc2)cs1)N1CCOCC1	45*	2%	?	125%	77	?
CC(=O)N1CCN(c2ccc(NCc3cccs3)cc2)CC1	-3	/	-2%	9%	-3	18%
CCCN1CCC(NC(=S)Nc2ccc(C(=O)OCC)cc2)CC1	-1	-12%	-4%	12µM*	-5	?
CC(C#N)Sc1nnc(Nc2ccccc2)s1 (stereo unspecified)	24	17%	1%[46.1 µM]	-1%	28	?
Nc1nn(-c2ccccc2)c2ccc([N+](=O)[O-])cc12	26*	?	-3%	54%	34	1%
O=C(Nc1cccc(F)c1)c1ccc(-c2ccccc2Cl)o1	66*	?	?	50%	105*	-23%
O=C(N/N=C/c1ccc(-c2cccc(C(F)(F)F)c2)o1)c1ccccc1O	-2	-15%	1%	8.3µM*	-10	-20%
[Hg+][c]1ccccc1	/	3.4µM*	/	4.8µM*	/	/
COc1ccc(C2c3c4c(n(C)c3CCN2C)CCN(C)C4c2ccc(OC)cc2)cc1 (stereo unspecified)	-1	/	?	?	-11	?
CCOC(=O)C1(CC2CC2)CCN(Cc2ccc(OC)cc2F)CC1	-1	16%	?	0%	-6	10µM*
COc1ccc(C2/C(=C(\O)c3cc(C)ccc3C)C(=O)C(=O)N2CCN(C)C)cc1OC (stereo unspecified)	5	?	?	-4%	-22	6%
CCN(CC(=O)Nc1c(F)cccc1F)C(=O)c1cccc(S(=O)(=O)NCc2ccccc2)c1	/	-9%	-21%	-5%	/	3%
